Reference: PubChem BioAssay AID2355 (The Scripps Research Institute Molecular Screening Center, 2010)
Some of the results follow. Unmarked numbers belong to inactive results. Activity calls are given as the source filed them. Cut-off read from the data, not from the text of the source: active = inhibition above about 16%; inactive = the rest.

Each compound was assayed against Serine/threonine-protein phosphatase PP1-alpha catalytic subunit (Homo sapiens) (UniProt P62136) (assay: human PP1 catalytic activity blockade – biochemical, fluorescence, triplicate, counter-screen for PP5 inhibitor project (AID 2355)). Conditions: PP1 enzyme, fluorescent phosphatase substrate; at 6.7 µM; hits give high values.
Serine/threonine-protein phosphatase PP1-alpha catalytic subunit (Homo sapiens), sequence (P62136 whole entry, looked up): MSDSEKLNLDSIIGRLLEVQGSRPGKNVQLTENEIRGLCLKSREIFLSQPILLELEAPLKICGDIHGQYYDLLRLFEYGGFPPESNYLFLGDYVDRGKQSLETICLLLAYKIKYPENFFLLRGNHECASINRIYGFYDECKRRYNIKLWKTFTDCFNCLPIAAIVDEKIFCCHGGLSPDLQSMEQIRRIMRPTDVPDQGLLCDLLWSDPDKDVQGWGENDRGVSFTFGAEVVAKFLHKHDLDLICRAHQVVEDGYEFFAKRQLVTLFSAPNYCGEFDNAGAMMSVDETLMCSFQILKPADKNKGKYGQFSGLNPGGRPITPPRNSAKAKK

SMILES	inhibition
COc1cc(/C=C2/SC(=S)N(Cc3ccccc3)C2=O)cc(OC)c1O	2.23%
CN(c1ccccc1)S(=O)(=O)c1ccc(NC(=O)COc2ccccc2)cc1	3.34%
Cc1nc(NC(CC(C)C)C(=O)O)c2nc(C)oc2n1 (stereo not drawn)	-4.44%
N#Cc1c(N2CCCCC2)nc(N)c2c(N)nc(SCC(=O)O)cc12	3.99%
CN(C)c1nc(N)nc(CSc2nnnn2-c2cccc3ccccc23)n1	-1.14%
COc1cc(C(F)(F)F)c(C(=O)N(C)c2ccc(Cl)cc2)cn1	0.28%
CNC(=S)NNC(=O)c1oc2nc(-c3ccccc3)cc(-c3ccco3)c2c1N	-1.11%
CCN1CCN(CCNC(=O)c2ccc(/C=C3/Sc4ccccc4N(Cc4cccc(C)c4)C3=O)cc2)CC1	-16%
Cc1sc(NC(=O)C2C3CCC(O3)C2C(=O)O)c(C(=O)OC(C)C)c1-c1ccc(Cl)cc1 (stereo not drawn)	9.97%
O=C(O)c1n[nH]nc1-c1ccccc1	0.18%
O=[N+]([O-])c1cccc2ncccc12	-2.99%
O=C(C1=C[C@H](c2ccc(C(F)(F)F)cc2)C[C@H](OCc2ccc(CO)cc2)O1)N1CCN(Cc2ccccc2)CC1	3.55%
O=c1ccc2c(-c3ccccc3S(=O)(=O)O)c3ccc(O)c(O)c3oc-2c1O	5.34%
CCOC(=O)Nc1ccc2c(c1)N(C(=O)CN1CCN3CCCC3C1)c1ccccc1CC2 (stereo not drawn)	-7%
COc1ccc(OC)c(C(=O)c2ccc(C(=O)O)cc2)c1	-5.81%
C[C@@]12C(=O)N(c3cccc(Br)c3)C(=O)N1[C@H](c1ccc(Cl)cc1)[C@@H]1C(=O)N(C3CCCCC3)C(=O)[C@@H]12	6.16%
Cc1nnc(SCc2nc3ccccc3nc2C)s1	-2.74%
COCCN1C=C2C(=O)C(C)(OC(=O)C3CCCC3)C(=O)C=C2C=C1c1ccsc1 (stereo not drawn)	16.6% (active)
